Compound activity: PubChem, Corson Lab, School of Medicine, Indiana University
Many of the other results were omitted from the sample, so hits are more common in it than they were.
FECH inh – human FECH heme synthesis enzyme inhibition; actives 3.3% (n = 20,000); calls only at 10 µM (by protocol); P22830; purified FECH, Ni-mesoporphyrin absorbance 550 nm; AID 1671448;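 active means enzyme reaction rate more than 3 SD below the solvent-only control wells on the same plate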;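 further: lower slope than DMSO wells means FECH inhibition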
Target sequence (P22830 whole entry, looked up): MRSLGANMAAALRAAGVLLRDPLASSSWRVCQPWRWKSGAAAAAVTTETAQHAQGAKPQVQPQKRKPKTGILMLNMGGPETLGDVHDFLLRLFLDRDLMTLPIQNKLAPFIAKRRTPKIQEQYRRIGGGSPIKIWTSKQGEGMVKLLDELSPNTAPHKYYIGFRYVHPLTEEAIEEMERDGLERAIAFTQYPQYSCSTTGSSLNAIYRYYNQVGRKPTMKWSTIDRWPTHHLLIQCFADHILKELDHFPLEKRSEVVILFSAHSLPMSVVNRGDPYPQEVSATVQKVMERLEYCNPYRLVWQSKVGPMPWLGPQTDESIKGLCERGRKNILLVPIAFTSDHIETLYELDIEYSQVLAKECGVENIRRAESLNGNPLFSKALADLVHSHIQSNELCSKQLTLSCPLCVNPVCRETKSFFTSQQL
Calls only; n = inactive; + = active, no number.

SMILES | FECH inh
CNC(=O)c1ccc(Cn2c(=O)c3cc(OC)c(OC)cc3n(CC(=O)Nc3ccccc3)c2=O)cc1 | n
Cc1cc(C(=O)NCCSc2nnc(C)s2)c2ccc(F)cc2n1 | n
CCCc1cc(=O)n2[nH]c(CNc3ccc(C)cc3)nc2n1 | +
O=C(NCCn1ccnc1)C1CCCN(C2CCN(Cc3ccccc3)CC2)C1 (centres undefined) | n
Cc1ccccc1CNS(=O)(=O)c1cc(C(=O)N2CCCC2)cs1 | n
CCc1c(C)nc2ncnn2c1Sc1ccc(NC(=O)Nc2cc(C)ccc2C)cc1 | n
COc1ccc(NC(=O)CN2CCCN(Cc3ccc(C)cc3)S2(=O)=O)c(OC)c1 | n
CN1CC(=O)N(CC(=O)Nc2ccc(-c3ccno3)cc2)c2ccccc2C1=O | +
NS(=O)(=O)c1ccc(NC(=O)CSc2nc3c(c(=O)[nH]2)CCC3)cc1 | n
CS(=O)(=O)N1CCN(Cc2nc3cccnc3n2-c2ccccc2)CC1 | n
CCC(C)N(Cc1cccnc1)C(=O)c1ccc(NS(=O)(=O)CC)cc1 (centres undefined) | n
COC(=O)CNC(=O)NCCn1c(-c2ccccc2)nc2cccnc21 | +
O=C(c1csc(S(=O)(=O)N2CCCC2)c1)N1CCCCC1 | n
Cc1ccn2c(=O)cc(COc3cccc(NC(=O)c4cccc(Br)c4)c3)nc2c1 | n
Cc1ccc(N2C(=O)N(Cc3cc(F)cc(F)c3)c3ccccc3S2(=O)=O)cc1F | n
CC(C)Cn1nc(C(=O)O)c2c1CCN(C(=O)C(C)N1CCN(C)CC1)C2 (centres undefined) | n
CCOCCCNC(=O)CN1c2ccc(CC)cc2-c2ccccc2S1(=O)=O | +
C=CCNC(=O)COc1nc(CC)nc2onc(-c3ccc(F)cc3)c12 | n
CC(C)NCc1cc(=O)n2[nH]c(NCc3ccccc3)nc2n1 | n
Cc1cc(-c2cccc(C(C)N3CCCC3)c2)cnc1N (centres undefined) | n
Cc1ccc(N2C(=O)CCS2(=O)=O)cc1S(=O)(=O)N1CCN(c2ccccn2)CC1 | n
CCc1cc(-c2ccn[nH]2)ccc1NC(C)=O | n
CCOc1ccccc1CNC(=O)COc1nc(CC)nc2oc(C)c(C)c12 | n
O=C(NCC(=O)N1CCC(c2nc(-c3ccccc3)no2)CC1)c1ccco1 | n
COc1ccc(C(=O)Nc2nc3n(n2)C(c2c(F)cccc2Cl)C=C(c2ccccc2)N3)cc1 (centres undefined) | n
SMILES | FECH inh
CC(C)(C)CNC(=O)c1[nH]cnc1C(=O)NC1CCCCC1 | n
Cc1cc(N2CCCC2)nc(N2CCN(S(=O)(=O)c3ccc(C)c(C)c3)CC2)n1 | n
CC(C)c1cc(=O)n2[nH]c(CNc3cccc(C(F)(F)F)c3)nc2n1 | +
Cc1cc(C)n2c(SCc3cc(=O)n4oc(C)cc4n3)nnc2n1 | n
CCOc1ccc(NC(=O)CN2CCN(Cc3ccc(F)cc3)S2(=O)=O)cc1 | n
CCc1cccc(C)c1NS(=O)(=O)c1cc(C(=O)N2CCCC2)cs1 | n
Cn1nnnc1SCCNC(=O)c1cnn2ccn(C)c12 | n
Cc1ccccc1C(NC(=O)c1occc1C)c1ccncc1 (centres undefined) | n
Cn1cnnc1CC1CCN(C(=O)Nc2cccc3ccccc23)CC1 | n
CCC(C(=O)N(Cc1nc2nc(C)cc(C)n2n1)c1cccc(C)c1)c1ccccc1 (centres undefined) | n
O=C(NC1CC1)C1CCN(c2ccc(-c3ccc(F)cc3)nn2)CC1 | n
COc1ccc(N2CCCS2(=O)=O)cc1NC(=O)CCc1ccccc1 | n
Cc1ccc(C2=CC(c3ccc(Cl)cc3)n3nc(NC(=O)c4ccccc4)nc3N2)cc1 (centres undefined) | +
Cc1ccn2c(=O)cc(COc3cccc(NC(=O)c4cccs4)c3)nc2c1 | n
Cc1cccc(NC(=O)CSCc2nc(-c3ccccc3)no2)c1C | n
O=C(c1ccc(CN2C(=O)CCn3nc(-c4cccc(Cl)c4)cc32)cc1)N1CCOCC1 | n
CN1CC(=O)N(CC(=O)Nc2cccc(-c3ccno3)c2)c2ccccc2C1=O | n
CC(C)c1ccc2c(c1)-c1ccccc1S(=O)(=O)N2CC(=O)NCc1cccnc1 | +
O=c1cc(CNc2ccccc2Cl)nc2nc(NCc3ccccc3)[nH]n12 | +
COc1ccc(-c2cc(N3CCN(C(=O)Nc4cc(OC)cc(OC)c4)CC3)ncn2)cc1 | n
CCOc1ccccc1NCc1cc(=O)n2[nH]c(NCc3ccc(F)cc3)nc2n1 | n
C=CCNc1ccccc1C(=O)NCc1ccc2c(c1)n(C)c(=O)n2C | n
CN1C(=O)c2ccccc2Sc2cc(-c3noc(CNC(=O)c4ccccc4)n3)ccc21 | +
COc1ccc(OC)c(Nc2nc(NCc3ccccc3Cl)nc3c2cnn3-c2ccccc2)c1 | +
CCC(Nc1nccc(-c2ccc(C)nc2C)n1)c1cn2cccnc2n1 (centres undefined) | n
SMILES | FECH inh
CCCc1c(C)nc2ncnn2c1Sc1ccc(NS(=O)(=O)c2cc(OC)ccc2OC)cc1 | n
CCc1ccccc1NCc1cc(=O)n2[nH]c(NCc3ccc(OC)cc3)nc2n1 | n
CSc1nc(NCCC2=CCCCC2)c(C#N)c(-c2ccccc2)n1 | +
Cc1cc(C(=O)N2[C@@H]3CC[C@H]2CNC(=O)C3)c(-c2ccccc2)o1 | n
CCCNC(=O)N1CCC(n2cnc3cccnc32)CC1 | n
O=C(NC1CCCCC1)c1nc[nH]c1C(=O)NCc1ccccc1 | +
CCOc1ccc(NC(=O)CN2CCCN(Cc3ccc(Cl)cc3)S2(=O)=O)cc1 | +
COc1ccc(C(=O)Nc2ccc(Nc3nc(C)cc(Nc4ccccc4)n3)cc2)cc1 | n
CCCc1c(C)nc2ncnn2c1Sc1ccc(NC(=O)Cc2cccc(F)c2)cc1 | n
Cc1cc2nc(CSc3nnc(-c4cc(C)n(C)n4)o3)cc(=O)n2o1 | n
Cc1ccc(C(=O)Nc2nc3n(n2)C(c2ccc(F)cc2)C=C(c2ccc(C)cc2)N3)cc1 (centres undefined) | n
O=C(NCCCN1CCCCC1)c1ccc(CN2C(=O)CCn3nc(-c4ccccc4)cc32)cc1 | n
CNC(=O)[C@@H]1C[C@@H](N)CN1C(=O)c1ccc(OC)c(COC)c1 | n
O=C1CCS(=O)(=O)N1c1ccc(S(=O)(=O)NC2CCCCC2)cc1 | n
CN(Cc1ccc(C(=O)Nc2ccc3c(c2)ncn3C)cc1)C1CCOCC1 | n
CCc1c(C)nc2ncnn2c1Sc1ccc(NC(=O)Cc2ccc(OC)cc2)cc1 | n
O=C(Nc1cccc(Br)c1)N1CCC(n2cnc3cccnc32)CC1 | n
Cc1cccc(C(=O)Nc2ccccc2Sc2cc(C)nc3nc(-c4ccccc4)nn23)c1 | n
O=C(CCN1CCCCO1)N(Cc1ccccc1)Cc1nccs1 | n
CCOc1ccccc1CN(CC)C(=O)c1ccccc1-n1cncn1 | n
CCN(CC)C(=O)c1ccccc1NC(=O)CN1c2ccc(F)cc2-c2ccccc2S1(=O)=O | +
CCc1ccc2c(c1)-c1ccccc1S(=O)(=O)N2CC(=O)NCCc1ccc(OC)c(OC)c1 | n
Cc1nc(NCC(C(C)C)N(C)C)c2nc(C)oc2n1 (centres undefined) | n
Cc1ccccc1NCc1cc(=O)n2[nH]c(NCc3ccc(F)cc3)nc2n1 | +
CCNc1ncc(C(=O)N2CCCC(O)(CO)C2)cn1 (centres undefined) | n
CCc1csc(CNC(=O)c2cc(C3CC3)[nH]n2)n1 | n
Cc1cc(C)n2nc(CN(C(=O)c3ccccc3)c3cccc(Cl)c3)nc2n1 | +
